Results on 30 compounds are retold here after PubChem BioAssay AID686979 (National Center for Advancing Translational Sciences (NCATS), 2013).

SMILES strings stand for the structures. Among all 420,000 compounds or so, about 50,000 (12%) were called active. Inconclusive results (about 26%) are left out. For the sample, actives were picked, then their nearest neighbours and some compounds at random. Values without a mark were called inactive. Calls come from the whole dose curve; as a rule, active = well fitted inhibition curve with a large enough effect; inconclusive = small, poorly fitted or top-dose-only effect; inactive = flat fitted curve, though single readings scatter.
% is set by controls: 0 for no effect and ±100 for the full control effect; potency is the fitted concentration of half-maximal effect.

A short description of the test: qHTS for Inhibitors of human tyrosyl-DNA phosphodiesterase 1 (TDP1): qHTS in cells in presence of CPT. Note: nearly all actives have a fitted effect of over 55% in size. To be noted: chicken DT40 Tdp1-/-;hTDP1 cells + 20 nM CPT, ATP luminescence, 48 h; series mostly up to 46.2 µM; activity change, negative = growth inhibition: at the top concentration. In short, it runs like this: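 Chicken DT40 Tdp1-/- cells complemented with human TDP1, 400 cells/well, exposed to compounds plus 20 nM camptothecin for at least 48 h at 37 C; viability read as ATP content by CellTiter-Glo luminescence.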
With `COc1ccccc1N1CCN(C(CNC(=O)C(=O)NCc2ccc(C)cc2)c2cccnc2)CC1` (stereo not given), the Potency was 4.61 µM (active).
Turning to `COc1ccc(NC(=O)C2CCCN(S(=O)(=O)c3c(C)[nH]c(=O)[nH]c3=O)C2)c(OC)c1` (stereo not given), the “activity change, negative = growth inhibition” value was 20.1%.
Same read-out and setting: next, `CCc1ccccc1NC(=O)c1ccc2c(c1)CCN2S(C)(=O)=O`: 9.03%; `CNc1cncc(-c2cccc(C(=O)N3CCOCC3)c2)n1`: -12.1%; `Cc1cc(C(=O)COC(=O)C2CC2)c(C)n1-c1ccc(F)cc1`: -3.09%.
Still for that read-out and setting: in the case of `COc1ccc(CCNS(=O)(=O)c2cn(C)nc2C)cc1` it was -18.1%.
`COc1ccc(C(=O)NCC(=O)N/N=C/c2ccc([N+](=O)[O-])s2)cc1OC`: the Potency is 20.6 µM (active).
Turning to `COc1ccc(-c2cc(C(=O)NC(C(=O)O)C(C)C)c(C)o2)cc1OC` (stereo not given), the “activity change, negative = growth inhibition” value is 6.13%.
Turning to `Cn1c(CC(=O)Nc2ccc(F)cc2)nnc1SCC(=O)NC1CCCCC1`, the “activity change, negative = growth inhibition” value was 2.42%.
On to `CCOC(=O)N1CCC(NC(=O)c2cnn(-c3cccc(C)c3)c2C2CCN(C(=O)OC(C)(C)C)CC2)CC1`, for which the Potency was 23.1 µM (active).
As to `Cc1nn(Cc2ccccc2)c(C)c1C(=O)NCCN1C(=O)S/C(=C\c2ccc(F)cc2)C1=O`, the Potency is 16.4 µM (active).
With `CCCCN1C(=O)c2ccc(C(=O)Nc3ccc(S(=O)(=O)N(C)C)cc3)cc2C1=O`, the “activity change, negative = growth inhibition” value is -24.7%.
On the same count and under the same terms, next, `Cn1c(CCNS(=O)(=O)c2ccc(F)cc2)nnc1SCc1cccnc1`: 6.59%.
Take `Clc1cc(NC2CCCCC2)ncn1`: the “activity change, negative = growth inhibition” value was -0.0944%.
The same measure, in the same setting: in the case of `Cc1cnc(C(=O)N2CCOc3ccc(CN4CCCC(C(=O)c5cccnc5)C4)cc3C2)[nH]1` (stereo not given) it was -10% [at 9.04 µM].
The same measure, in the same setting: next, `O=c1c2ccccc2ncn1CCc1ccncc1`: 6.46%; `CCOC(=O)c1c(NC(=O)CSc2nnc(C)c(=O)[nH]2)sc2c1CCC2`: -7.67%; `Cc1cc(O)c(C2(O)C(=O)Nc3ccccc32)cc1C` (stereo not given): 5.24%.
Still for that read-out and setting: in the case of `Cc1nc(Nc2ccc(S(=O)(=O)N3CCCC3)cc2)c2nnn(Cc3ccccc3)c2n1` it was 0.0843%; in that of `COc1ccccc1NC(=O)COC(=O)COc1ccccc1F`, 1.41%.
As for `Cc1[nH]n(-c2ccc([N+](=O)[O-])cc2)c(=O)c1C=NCCN1CCN(C(=O)c2ccccc2F)CC1`, the Potency is 9.2 µM (active).
`CCN(CC)CCOc1ccc2c(c1)C(=NNC(=O)c1ccccn1)c1cc(OCCN(CC)CC)ccc1-2`: the Potency was 5.17 µM (active).
The same measure, in the same setting: in the case of `Cc1c(Cl)cccc1NC(=O)C(=O)NCCc1csc2nc(-c3ccccc3F)nn12` it was 18.4 µM (active).
Turning to `CC(C)CN(C(=O)CSc1ncnc2sccc12)C1CCS(=O)(=O)C1` (stereo not given), the “activity change, negative = growth inhibition” value is -4.09%.
Still for that read-out and setting: in the case of `CCOc1ccc(NS(=O)(=O)c2ccc(C(=O)NCC3CCCO3)cc2)cc1` (stereo not given) it was -27.2%.
On the same count and under the same terms, next, `O=C(COc1ccc(Cl)cc1)Nc1ccc(-c2nc3cc(Cl)ccc3o2)c(O)c1`: -16.9%; `COc1ccc(/C=C2\NC(=O)[C@@H]3Cc4ccccc4CN3C2=O)cc1`: -14.1% [at 9.04 µM].
The same measure, in the same setting: next, `Cn1nnnc1SCC(=O)Nc1nc2ccccc2s1`: 8.1%; `CC[C@H](C)[C@@H](C(=O)N1CCNCC1)n1cc([C@@H](N)Cc2ccc(O)cc2)nn1`: -15%.
In the case of `O=C(N/N=C/c1ccccn1)C12CC3CC(CC(C3)C1)C2`, the “activity change, negative = growth inhibition” value is -3.23%.
